The source of these data is PMC7862700, “An all-to-all approach to the identification of sequence-specific readers for epigenetic DNA modifications on cytosine”.

Common to all, as to assay: DAPPL (digital affinity profiling via proximity ligation, sequencing); 10 mM Tris-HCl pH 7.5, 50 mM NaCl, 1 mM DTT, 4% glycerol, room temperature, 30 min; GST-TFs on glutathione beads, 16-mer random dsDNA library, 0.1% formaldehyde crosslink after washing; high values mean tight binding
One assay addresses T1, FLI1 (Homo sapiens, UniProt Q01543 1-452).
T1 sequence: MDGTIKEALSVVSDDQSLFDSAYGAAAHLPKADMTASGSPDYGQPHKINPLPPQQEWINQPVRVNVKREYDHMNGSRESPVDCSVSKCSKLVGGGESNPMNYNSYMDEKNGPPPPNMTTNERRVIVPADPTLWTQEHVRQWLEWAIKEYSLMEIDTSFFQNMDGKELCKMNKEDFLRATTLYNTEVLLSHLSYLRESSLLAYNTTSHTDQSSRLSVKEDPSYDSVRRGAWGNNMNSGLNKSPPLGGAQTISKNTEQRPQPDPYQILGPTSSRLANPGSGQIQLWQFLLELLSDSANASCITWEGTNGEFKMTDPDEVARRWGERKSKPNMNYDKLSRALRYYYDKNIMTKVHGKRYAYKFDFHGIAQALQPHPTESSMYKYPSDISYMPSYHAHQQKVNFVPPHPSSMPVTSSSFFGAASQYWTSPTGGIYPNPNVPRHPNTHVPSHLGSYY
The settings on record: protein: recombinant; tags: N-terminal GST; dsDNA, one strand shown. Put shortly:
(§1)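 Pools were built from human transcription factors expressed in yeast as GST fusions, captured on glutathione beads and DNA-barcoded, along with a tag-only sample. Incubation with 200 nmole of a 16-mer random double-stranded DNA library lasted 30 min at room temperature in Tris/NaCl/DTT/glycerol buffer, and was followed by washing, 0.1% formaldehyde crosslinking, proximity ligation, PCR amplification and Illumina NextSeq500 sequencing. Binding signal is the quotient of each hexamer's read frequency for a factor and its frequency for the tag-only sample.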

Another assay addresses T2, ELK1 (Homo sapiens, UniProt P19419 1-428).
T2 sequence: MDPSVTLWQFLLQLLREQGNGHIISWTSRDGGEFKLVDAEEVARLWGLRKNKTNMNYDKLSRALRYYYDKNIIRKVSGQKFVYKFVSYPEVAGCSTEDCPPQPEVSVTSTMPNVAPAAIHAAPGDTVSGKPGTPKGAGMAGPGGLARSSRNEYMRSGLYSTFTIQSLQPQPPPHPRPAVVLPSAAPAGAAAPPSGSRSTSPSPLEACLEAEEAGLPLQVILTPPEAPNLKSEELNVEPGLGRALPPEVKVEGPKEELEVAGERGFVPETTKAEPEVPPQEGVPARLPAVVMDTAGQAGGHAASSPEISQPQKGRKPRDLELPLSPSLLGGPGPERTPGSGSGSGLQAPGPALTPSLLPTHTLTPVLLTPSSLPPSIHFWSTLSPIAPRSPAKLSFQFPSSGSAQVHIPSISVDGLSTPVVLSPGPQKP
As to conditions: protein: recombinant; tags: N-terminal GST; dsDNA, one strand shown. Put shortly: as §1

Another assay deals with T3, GABPA (Homo sapiens, UniProt Q06546 1-454).
T3 sequence: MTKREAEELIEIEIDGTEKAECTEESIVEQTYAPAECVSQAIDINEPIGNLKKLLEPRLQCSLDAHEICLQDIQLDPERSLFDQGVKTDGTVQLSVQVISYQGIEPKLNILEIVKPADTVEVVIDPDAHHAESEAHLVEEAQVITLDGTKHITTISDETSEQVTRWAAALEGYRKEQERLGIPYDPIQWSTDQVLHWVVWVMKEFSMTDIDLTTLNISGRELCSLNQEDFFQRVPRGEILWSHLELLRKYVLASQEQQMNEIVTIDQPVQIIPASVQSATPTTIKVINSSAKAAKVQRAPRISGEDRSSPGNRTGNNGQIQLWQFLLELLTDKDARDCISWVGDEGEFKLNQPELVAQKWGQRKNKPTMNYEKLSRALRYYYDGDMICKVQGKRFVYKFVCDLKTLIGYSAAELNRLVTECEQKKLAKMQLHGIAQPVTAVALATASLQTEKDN
The settings on record: protein: recombinant; tags: N-terminal GST; dsDNA, one strand shown. The essentials: as §1

A further assay addresses T4, ERG (Homo sapiens, UniProt P11308 1-479).
T4 sequence: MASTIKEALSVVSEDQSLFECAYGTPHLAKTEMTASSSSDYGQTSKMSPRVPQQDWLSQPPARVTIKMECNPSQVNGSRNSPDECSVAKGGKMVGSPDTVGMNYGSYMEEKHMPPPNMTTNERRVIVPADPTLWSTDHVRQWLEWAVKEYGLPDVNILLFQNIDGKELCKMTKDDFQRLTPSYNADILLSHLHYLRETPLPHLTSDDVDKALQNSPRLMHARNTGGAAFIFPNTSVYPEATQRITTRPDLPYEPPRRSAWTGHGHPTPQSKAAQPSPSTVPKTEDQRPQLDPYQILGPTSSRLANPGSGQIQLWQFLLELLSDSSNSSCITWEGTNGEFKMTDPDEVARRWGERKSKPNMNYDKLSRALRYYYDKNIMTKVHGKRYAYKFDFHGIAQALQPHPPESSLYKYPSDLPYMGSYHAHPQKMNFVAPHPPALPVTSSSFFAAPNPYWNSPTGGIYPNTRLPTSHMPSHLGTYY
As to conditions: protein: recombinant; tags: N-terminal GST; dsDNA, one strand shown. The essentials: as §1

Another assay has as its target ELF1 (Homo sapiens, UniProt P32519 1-619). As to conditions: protein: recombinant; tags: N-terminal GST; dsDNA, one strand shown. The essentials: as §1
A further assay has as its target T5, EHF (Homo sapiens, UniProt Q9NZC4 1-300).
T5 sequence: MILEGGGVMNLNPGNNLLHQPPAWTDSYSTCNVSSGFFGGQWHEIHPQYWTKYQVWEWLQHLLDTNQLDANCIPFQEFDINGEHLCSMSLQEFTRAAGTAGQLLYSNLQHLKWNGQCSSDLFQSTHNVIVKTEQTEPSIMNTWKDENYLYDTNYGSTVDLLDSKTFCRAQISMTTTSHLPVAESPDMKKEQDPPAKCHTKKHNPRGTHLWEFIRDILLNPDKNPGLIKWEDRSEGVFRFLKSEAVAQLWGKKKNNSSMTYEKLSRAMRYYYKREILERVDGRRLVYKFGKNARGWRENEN
The settings on record: protein: recombinant; tags: N-terminal GST; dsDNA, one strand shown. The essentials:
as §1

The next assay has as its target SPI1 (Homo sapiens, UniProt P17947 1-270). The settings on record: protein: recombinant; tags: N-terminal GST; dsDNA, one strand shown. Put shortly: as §1
The next assay addresses SPIB (Homo sapiens, UniProt Q01892 1-262). As to conditions: protein: recombinant; tags: N-terminal GST; dsDNA, one strand shown. The essentials:
as §1

A further assay addresses T6, ELK3 (Homo sapiens, UniProt P41970 1-407).
T6 sequence: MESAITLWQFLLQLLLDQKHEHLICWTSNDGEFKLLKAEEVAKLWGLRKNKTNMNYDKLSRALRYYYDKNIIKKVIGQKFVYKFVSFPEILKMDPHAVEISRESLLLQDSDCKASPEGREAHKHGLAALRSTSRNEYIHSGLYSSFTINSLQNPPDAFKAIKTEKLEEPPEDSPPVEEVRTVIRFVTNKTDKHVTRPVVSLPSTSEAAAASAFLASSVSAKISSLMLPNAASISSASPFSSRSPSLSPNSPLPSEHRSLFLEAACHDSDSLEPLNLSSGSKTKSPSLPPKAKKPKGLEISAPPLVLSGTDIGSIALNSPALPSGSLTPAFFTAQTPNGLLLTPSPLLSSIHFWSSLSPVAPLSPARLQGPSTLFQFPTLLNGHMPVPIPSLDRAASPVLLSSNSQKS
The settings on record: protein: recombinant; tags: N-terminal GST; dsDNA, one strand shown. Put shortly: as §1

Another assay has as its target T7, FEV (Homo sapiens, UniProt Q99581 1-238).
T7 sequence: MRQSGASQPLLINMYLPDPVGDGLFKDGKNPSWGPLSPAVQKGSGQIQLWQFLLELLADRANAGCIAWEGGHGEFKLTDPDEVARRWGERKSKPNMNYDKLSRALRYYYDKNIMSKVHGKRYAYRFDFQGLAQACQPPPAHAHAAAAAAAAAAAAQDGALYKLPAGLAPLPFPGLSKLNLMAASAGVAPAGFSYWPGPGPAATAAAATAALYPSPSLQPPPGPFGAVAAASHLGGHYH
As to conditions: protein: recombinant; tags: N-terminal GST; dsDNA, one strand shown. The essentials: as §1

Another assay concerns the target ETV5 (Homo sapiens, UniProt P41161 1-510). As to conditions: protein: recombinant; tags: N-terminal GST; dsDNA, one strand shown. Put shortly:
as §1

A further assay has as its target HSF1 (Homo sapiens, UniProt Q00613 1-529). As to conditions: protein: recombinant; tags: N-terminal GST; chain copies: 3; dsDNA, one strand shown. Put shortly: as §1
For another assay, the target named is T8, SPIC (Homo sapiens, UniProt Q8N5J4 1-248).
T8 sequence: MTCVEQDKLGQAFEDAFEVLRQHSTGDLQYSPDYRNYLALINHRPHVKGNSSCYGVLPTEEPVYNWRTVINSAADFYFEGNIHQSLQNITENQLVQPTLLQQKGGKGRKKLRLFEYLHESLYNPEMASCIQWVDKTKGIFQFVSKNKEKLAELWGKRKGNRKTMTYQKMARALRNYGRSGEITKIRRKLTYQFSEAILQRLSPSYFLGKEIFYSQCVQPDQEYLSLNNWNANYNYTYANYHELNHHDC
As to conditions: protein: recombinant; tags: N-terminal GST; dsDNA, one strand shown. The essentials:
as §1

For another assay, the target named is ELF4 (Homo sapiens, UniProt Q99607 1-663). The settings on record: protein: recombinant; tags: N-terminal GST; dsDNA, one strand shown. The essentials:
as §1

A further assay has as its target T9, ELK4 (Homo sapiens, UniProt P28324-2 1-405).
T9 sequence: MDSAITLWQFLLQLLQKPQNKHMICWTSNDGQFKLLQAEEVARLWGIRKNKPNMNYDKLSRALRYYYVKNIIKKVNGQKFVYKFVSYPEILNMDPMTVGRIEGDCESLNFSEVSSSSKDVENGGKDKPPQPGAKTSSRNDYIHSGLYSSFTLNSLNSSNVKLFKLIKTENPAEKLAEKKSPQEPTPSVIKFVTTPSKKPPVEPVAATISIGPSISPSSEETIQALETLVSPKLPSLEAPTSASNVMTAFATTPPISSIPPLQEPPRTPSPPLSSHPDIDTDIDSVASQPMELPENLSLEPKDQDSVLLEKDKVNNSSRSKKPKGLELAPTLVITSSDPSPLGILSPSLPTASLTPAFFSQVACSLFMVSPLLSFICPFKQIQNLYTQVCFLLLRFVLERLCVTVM
The settings on record: protein: recombinant; tags: N-terminal GST; dsDNA, one strand shown. Put shortly: as §1

The target in another assay is T10, ETV2 (Homo sapiens, UniProt O00321 1-342).
T10 sequence: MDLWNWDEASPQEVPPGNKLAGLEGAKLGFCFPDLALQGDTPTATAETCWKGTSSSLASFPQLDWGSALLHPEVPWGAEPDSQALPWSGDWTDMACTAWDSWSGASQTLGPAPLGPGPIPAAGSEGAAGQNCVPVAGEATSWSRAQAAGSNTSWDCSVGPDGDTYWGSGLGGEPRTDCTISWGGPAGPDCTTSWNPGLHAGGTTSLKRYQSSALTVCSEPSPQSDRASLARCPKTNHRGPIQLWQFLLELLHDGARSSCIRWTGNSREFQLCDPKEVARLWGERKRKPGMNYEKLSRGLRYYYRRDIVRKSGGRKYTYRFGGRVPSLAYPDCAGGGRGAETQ
The settings on record: protein: recombinant; tags: N-terminal GST; dsDNA, one strand shown. The essentials: as §1

The next assay concerns the target T11, ELF3 (Homo sapiens, UniProt P78545 1-371).
T11 sequence: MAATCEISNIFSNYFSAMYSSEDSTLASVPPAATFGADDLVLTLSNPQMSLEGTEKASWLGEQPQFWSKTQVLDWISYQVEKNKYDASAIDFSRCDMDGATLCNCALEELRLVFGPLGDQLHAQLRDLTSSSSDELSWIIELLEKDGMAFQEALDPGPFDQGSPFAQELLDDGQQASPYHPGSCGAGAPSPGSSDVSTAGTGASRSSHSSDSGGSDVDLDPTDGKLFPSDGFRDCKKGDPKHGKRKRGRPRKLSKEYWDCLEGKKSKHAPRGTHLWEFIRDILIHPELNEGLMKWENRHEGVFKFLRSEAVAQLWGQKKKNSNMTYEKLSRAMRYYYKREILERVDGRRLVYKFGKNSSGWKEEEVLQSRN
The settings on record: protein: recombinant; tags: N-terminal GST; dsDNA, one strand shown. The essentials: as §1

In a further assay the target is CRX (Homo sapiens, UniProt O43186 1-299). As to conditions: protein: recombinant; tags: N-terminal GST; dsDNA, one strand shown. The essentials:
as §1

In the next assay the target is ETV1 (Homo sapiens, UniProt P50549 1-477). As to conditions: protein: recombinant; tags: N-terminal GST; dsDNA, one strand shown. The essentials: as §1
ETV1, sequence (P50549 whole entry): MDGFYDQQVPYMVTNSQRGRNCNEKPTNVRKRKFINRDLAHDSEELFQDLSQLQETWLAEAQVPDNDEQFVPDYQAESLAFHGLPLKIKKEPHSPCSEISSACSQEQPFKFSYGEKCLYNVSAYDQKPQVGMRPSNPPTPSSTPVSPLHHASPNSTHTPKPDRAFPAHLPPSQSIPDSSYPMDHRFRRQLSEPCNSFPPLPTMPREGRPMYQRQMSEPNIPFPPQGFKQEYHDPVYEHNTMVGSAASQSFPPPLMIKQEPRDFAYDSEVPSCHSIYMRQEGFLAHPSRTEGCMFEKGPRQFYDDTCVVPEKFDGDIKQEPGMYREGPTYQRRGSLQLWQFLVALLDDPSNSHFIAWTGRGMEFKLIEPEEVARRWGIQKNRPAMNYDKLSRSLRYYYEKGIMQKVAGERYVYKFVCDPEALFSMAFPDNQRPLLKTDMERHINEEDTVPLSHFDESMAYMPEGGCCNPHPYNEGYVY

HSF1, sequence (Q00613 whole entry): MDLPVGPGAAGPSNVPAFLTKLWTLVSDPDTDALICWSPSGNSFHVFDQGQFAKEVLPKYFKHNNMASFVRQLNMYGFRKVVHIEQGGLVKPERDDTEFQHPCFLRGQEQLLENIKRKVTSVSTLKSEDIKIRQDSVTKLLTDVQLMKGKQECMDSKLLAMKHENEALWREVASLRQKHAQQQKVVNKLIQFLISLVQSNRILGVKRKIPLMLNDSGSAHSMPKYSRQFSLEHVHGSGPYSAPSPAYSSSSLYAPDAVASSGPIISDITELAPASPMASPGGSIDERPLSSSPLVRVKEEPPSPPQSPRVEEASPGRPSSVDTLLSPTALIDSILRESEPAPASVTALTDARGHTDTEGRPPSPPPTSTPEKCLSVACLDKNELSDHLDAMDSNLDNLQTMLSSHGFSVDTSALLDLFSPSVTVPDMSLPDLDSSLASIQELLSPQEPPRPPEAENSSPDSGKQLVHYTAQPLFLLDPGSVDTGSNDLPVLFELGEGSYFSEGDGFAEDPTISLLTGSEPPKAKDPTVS
ELF1, sequence (P32519 whole entry): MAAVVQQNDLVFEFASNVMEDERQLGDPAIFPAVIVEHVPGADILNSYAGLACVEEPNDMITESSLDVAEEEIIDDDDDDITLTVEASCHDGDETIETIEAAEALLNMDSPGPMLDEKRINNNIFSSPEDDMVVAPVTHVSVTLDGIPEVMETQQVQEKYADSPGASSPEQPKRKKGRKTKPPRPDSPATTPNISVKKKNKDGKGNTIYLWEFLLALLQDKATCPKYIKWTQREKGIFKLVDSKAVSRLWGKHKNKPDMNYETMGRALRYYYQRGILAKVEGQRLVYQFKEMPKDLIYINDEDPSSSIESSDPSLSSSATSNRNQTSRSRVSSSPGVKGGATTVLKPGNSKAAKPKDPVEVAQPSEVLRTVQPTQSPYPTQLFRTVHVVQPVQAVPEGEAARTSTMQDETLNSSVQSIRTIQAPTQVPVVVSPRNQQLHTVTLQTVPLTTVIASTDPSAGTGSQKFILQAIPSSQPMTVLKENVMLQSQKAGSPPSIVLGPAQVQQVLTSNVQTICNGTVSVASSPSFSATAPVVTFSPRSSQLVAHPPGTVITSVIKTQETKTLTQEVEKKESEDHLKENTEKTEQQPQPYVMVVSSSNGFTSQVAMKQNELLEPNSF
ELF4, sequence (Q99607 whole entry): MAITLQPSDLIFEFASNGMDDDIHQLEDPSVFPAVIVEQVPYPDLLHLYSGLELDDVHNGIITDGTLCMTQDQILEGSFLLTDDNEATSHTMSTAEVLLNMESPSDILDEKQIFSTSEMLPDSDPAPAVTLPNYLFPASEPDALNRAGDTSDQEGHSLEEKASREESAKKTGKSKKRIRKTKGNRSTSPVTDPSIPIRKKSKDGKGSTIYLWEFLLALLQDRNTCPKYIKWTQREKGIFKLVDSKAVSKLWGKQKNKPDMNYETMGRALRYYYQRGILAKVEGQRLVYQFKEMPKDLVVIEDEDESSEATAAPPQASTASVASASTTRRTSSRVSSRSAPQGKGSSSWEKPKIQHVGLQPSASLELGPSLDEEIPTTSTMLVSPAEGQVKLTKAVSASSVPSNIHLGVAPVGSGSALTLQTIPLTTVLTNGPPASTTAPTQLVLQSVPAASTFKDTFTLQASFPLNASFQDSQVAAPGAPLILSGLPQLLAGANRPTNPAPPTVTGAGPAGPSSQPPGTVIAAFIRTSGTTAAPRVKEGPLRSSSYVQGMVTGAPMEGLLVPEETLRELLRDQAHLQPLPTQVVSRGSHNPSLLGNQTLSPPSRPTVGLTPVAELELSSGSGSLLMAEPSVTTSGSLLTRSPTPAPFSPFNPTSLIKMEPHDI
CRX, sequence (O43186 whole entry): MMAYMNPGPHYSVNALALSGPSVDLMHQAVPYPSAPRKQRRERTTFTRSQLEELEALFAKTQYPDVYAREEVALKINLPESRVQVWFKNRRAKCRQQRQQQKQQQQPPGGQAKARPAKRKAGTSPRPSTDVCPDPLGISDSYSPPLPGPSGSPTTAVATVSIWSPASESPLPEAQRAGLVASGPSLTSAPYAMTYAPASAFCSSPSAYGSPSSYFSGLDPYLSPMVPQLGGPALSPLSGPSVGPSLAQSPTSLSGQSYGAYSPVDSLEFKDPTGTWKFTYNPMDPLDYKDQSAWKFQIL
SPIB, sequence (Q01892 whole entry): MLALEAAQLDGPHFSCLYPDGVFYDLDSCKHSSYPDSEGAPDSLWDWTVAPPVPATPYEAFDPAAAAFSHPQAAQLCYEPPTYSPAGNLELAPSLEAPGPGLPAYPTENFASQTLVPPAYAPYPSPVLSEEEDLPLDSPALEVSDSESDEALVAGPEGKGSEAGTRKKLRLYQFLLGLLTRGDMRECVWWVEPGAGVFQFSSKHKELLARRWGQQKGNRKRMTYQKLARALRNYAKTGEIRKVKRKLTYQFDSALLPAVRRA
ETV5, sequence (P41161 whole entry): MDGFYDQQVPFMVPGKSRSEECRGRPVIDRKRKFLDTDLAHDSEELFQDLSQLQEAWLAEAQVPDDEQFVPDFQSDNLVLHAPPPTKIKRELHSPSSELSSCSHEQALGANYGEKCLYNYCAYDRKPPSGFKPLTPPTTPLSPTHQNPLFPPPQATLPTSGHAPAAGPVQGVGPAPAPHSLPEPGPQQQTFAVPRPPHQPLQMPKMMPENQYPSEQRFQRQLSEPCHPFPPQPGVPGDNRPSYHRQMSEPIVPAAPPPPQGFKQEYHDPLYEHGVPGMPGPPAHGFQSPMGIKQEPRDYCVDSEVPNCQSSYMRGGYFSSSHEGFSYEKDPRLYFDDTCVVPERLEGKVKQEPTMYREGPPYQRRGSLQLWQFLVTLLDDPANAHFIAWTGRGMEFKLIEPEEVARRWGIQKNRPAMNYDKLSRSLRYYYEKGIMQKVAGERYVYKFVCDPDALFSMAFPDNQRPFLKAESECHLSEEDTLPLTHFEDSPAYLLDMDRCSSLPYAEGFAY

On to TCTACG, for which the binding signal is 1.37 fold enrichment (6-mer frequency, TF over GST control) in the assay with FLI1; 1.4 fold enrichment (6-mer frequency, TF over GST control) with ELK1; 1.3 fold enrichment (6-mer frequency, TF over GST control) in the assay with GABPA; 1.32 fold enrichment (6-mer frequency, TF over GST control) in the assay with ERG; 1.38 fold enrichment (6-mer frequency, TF over GST control) in the assay with ELF1; 1.32 fold enrichment (6-mer frequency, TF over GST control) with EHF. Further, the binding signal was 1.49 fold enrichment (6-mer frequency, TF over GST control) with SPI1; 1.44 fold enrichment (6-mer frequency, TF over GST control) in the assay with SPIB; 1.28 fold enrichment (6-mer frequency, TF over GST control) with ELK3; 1.52 fold enrichment (6-mer frequency, TF over GST control) in the assay with FEV; 1.3 fold enrichment (6-mer frequency, TF over GST control) with ETV5; 1.49 fold enrichment (6-mer frequency, TF over GST control) in the assay with HSF1. The binding signal with SPIC was 1.3 fold enrichment (6-mer frequency, TF over GST control); with ELF4 it was 1.37 fold enrichment (6-mer frequency, TF over GST control); with ELK4, 1.36 fold enrichment (6-mer frequency, TF over GST control); in the assay with ETV2 it was 1.38 fold enrichment (6-mer frequency, TF over GST control); with ELF3, 1.5 fold enrichment (6-mer frequency, TF over GST control); with CRX, 1.44 fold enrichment (6-mer frequency, TF over GST control). Moreover, the binding signal with ETV1 is 1.44 fold enrichment (6-mer frequency, TF over GST control).
